Screening results deposited in PubChem by National Center for Advancing Translational Sciences (NCATS).
Rows were chosen to be rich in hits. Some 9.5% of all compounds tested hit in one or more screens of this group.
SARS PLpro yeast – qHTS of Yeast-based Assay for SARS-CoV PLP. S. cerevisiae expressing SARS-CoV PLpro, growth rescue. Potency, µM (highest dose often 32.9 µM), actives largely listed as activators. 0.19% of 330,000 active. AID 485353, 2010; also: nearly all actives have a fitted effect of over 55% in size
NS1 inh – qHTS Assay for Inhibitors of Influenza NS1 Protein Function; Potency, µM (series often up to 46.1 µM); 0.4% of 270,000 active; AID 2326, 2010; also: actives are rising curves; nearly all actives have a fitted effect of over 50% in size
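In this qHTS, NS1 from influenza A is expressed in budding yeast, where it slows growth. Cells are switched from glucose to 2% galactose medium (pH 6.0, -URA), treated with compound, and growth recovery is read at OD600.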
RE007 growth inh – qHTS Assay for Inhibitors of the HIV-1 protein Vpr; S. pombe RE007 Vpr strain, BacTiter-Glo ATP luminescence, 24 h; Potency, µM (doses to about 92.2 µM), actives largely listed as inhibitors; 0.21% of 360,000 active; active = well fitted falling curve with a large enough effect; inconclusive = small, poorly fitted or top-dose-only effect; inactive = no such curve, though single readings can be large or run the other way; also: nearly all actives have a fitted effect of over 50% in size
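Fission yeast strain RE007, carrying one chromosomally integrated HIV-1 vpr copy, was seeded at OD 0.01 in PMG+AL medium with 23 nL pinned compound. After 24 h at 30 °C and 99% humidity, viability was read by BacTiter-Glo luminescence.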
Pf growth 48h – Primary qHTS for delayed death inhibitors of the malarial parasite plastid, 48 hour incubation; P. falciparum luciferase growth in erythrocytes, 48 h; Potency, µM (series often up to 28.7 µM), usual class: inhibitors; 5.9% of 310,000 active; AID 504832, 2011; active = well fitted inhibition curve with a large enough effect; inconclusive = small, poorly fitted or top-dose-only effect, or another doubt; inactive = no such curve, though single readings can be large or run the other way
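Luciferase-expressing parasites in RBCs, 2% Hct / 0.1% parasitemia final; RPMI 1640 + 0.5% Albumax; 37 C, 5% CO2, one generation; luminescence read-out, lower signal = inhibition.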
Pf growth 96h – Primary qHTS for delayed death inhibitors of the malarial parasite plastid, 96 hour incubation; P. falciparum luciferase reporter growth, 96 h; Potency, µM (titrated, usually from 28.7 µM), most hits filed as inhibitors; 6.9% of 320,000 active; AID 504834, 2011; active = well fitted inhibition curve with a large enough effect; inconclusive = small, poorly fitted or top-dose-only effect, or another doubt; inactive = no such curve, though single readings can be large or run the other way
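Parasite growth measured via integrated firefly luciferase reporter in P. falciparum. Infected erythrocytes at 2% hematocrit, 0.05% parasitemia final were treated 96 hours at 37 C under 5% CO2, and luminescence was read.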
Large screens that a line does not name were inactive. Unless noted, calls follow the shape of the full dose curve.

Cc1ccc(S(=O)(=O)c2c(N)n(Cc3ccco3)c3nc4ccccc4nc23)cc1	Pf growth 48h inconclusive, Pf growth 96h 10.4µM
COc1ccc(NC(=O)C2(C)Cc3c(-c4ccc(N(C)C)cc4)ccnc3O2)cn1 (stereo unspecified)	none (no result: SARS PLpro yeast, NS1 inh, Pf growth 48h, Pf growth 96h)
COc1ccc(N(CC(=O)Nc2ccc(OC)c(Cl)c2)S(=O)(=O)c2c(C)noc2C)cc1	Pf growth 48h 8.3µM
CC(C)(C)n1nnnc1C(c1cccs1)N(Cc1ccccc1)Cc1ccco1 (stereo unspecified)	Pf growth 48h 13.1µM
N#Cc1ccc(C(=O)N2CCCCC2c2cc(C(=O)Nc3cccc(C#N)c3)no2)cc1 (stereo unspecified)	none (no result: SARS PLpro yeast, NS1 inh, Pf growth 48h, Pf growth 96h)
CCN1CCN(Cc2ccc(NC(=O)c3cc(NC(=O)C(=O)c4c[nH]c5ccccc45)cc(OC)c3)cc2C(F)(F)F)CC1	Pf growth 48h 0.37µM, Pf growth 96h 0.13µM
O=C1CCCN1c1ncc(S(=O)(=O)c2ccc([N+](=O)[O-])cc2)s1	Pf growth 48h inconclusive, Pf growth 96h 4.1µM (no result: NS1 inh)
COc1ccccc1OCCNC(=O)c1ccc(NC(=O)CC2SC(N3CCCC3)=NC2=O)cc1 (stereo unspecified)	none (no result: SARS PLpro yeast, NS1 inh, Pf growth 48h, Pf growth 96h)
CCN1CCN(c2ccc(S(=O)(=O)N3CCOCC3)cc2NC(=O)/C=C/c2ccc(C)cc2)CC1	Pf growth 96h inconclusive (no result: NS1 inh)
COc1ccc(O[C@H]2C=C[C@@H](c3ccccc3)O[C@@H]2CO/N=C(\C)CCC(=O)OC[C@H]2O[C@H](c3ccccc3)C=C[C@@H]2Oc2ccc(OC)cc2)cc1	Pf growth 48h 2.62µM, Pf growth 96h 2.33µM (no result: RE007 growth inh)
O=C(c1ccc(CS(=O)Cc2ccc(Cl)cc2)o1)N1CCN(c2ccccn2)CC1 (stereo unspecified)	Pf growth 96h 10µM
O=C(O)C[C@H]1NCc2cc3ccccc3nc21	none (no result: SARS PLpro yeast, RE007 growth inh, Pf growth 48h, Pf growth 96h)
COc1ccccc1C(=O)NCCC(=O)N1CCN(c2ccccc2Cl)CC1	Pf growth 48h 8.28µM, Pf growth 96h 11.7µM (no result: NS1 inh)
C=CCc1cccc2cc(C(=O)NCc3cccnc3)c(=O)oc12	none
CCc1[nH]nc(C(=O)N2CCCC(N3CCN(c4ccccc4C)CC3)C2)c1C (stereo unspecified)	Pf growth 48h inconclusive, Pf growth 96h inconclusive
CC(=O)NCc1ccc(-c2csc(N)n2)s1	NS1 inh inconclusive
Cc1c(CCOC(=O)C23CC4(C)CC(C)(CC(C)(C4)C2)C3)sc[n+]1CC(=O)c1ccccc1	Pf growth 48h inconclusive
CCN1C(=O)[C@H]2[C@@H](c3ccc(-c4ccc(Cl)c(Cl)c4)cc3)N[C@@](CC(C)C)(C(=O)OC)[C@H]2C1=O	Pf growth 48h 12µM, Pf growth 96h 4.7µM (no result: NS1 inh)
Cc1cc(NCCCOC(C)C)n2c(nc3ccccc32)c1C#N	Pf growth 48h 5.2µM
O=C(OCc1ccc([N+](=O)[O-])cc1)C1CC(=O)N(Cc2ccccc2)C1 (stereo unspecified)	none (no result: NS1 inh, Pf growth 48h, Pf growth 96h)
O=C(Cn1cc2c(n1)CCCC2)NC1CCCCCC1	Pf growth 96h inconclusive
CC(=O)c1ccccc1Oc1ncnc(N)c1[N+](=O)[O-]	none
COc1cccc(-c2nnc(NC(=O)c3ccc4ncsc4c3)o2)c1	SARS PLpro yeast inconclusive, Pf growth 48h inconclusive, Pf growth 96h 13.1µM
CN(CC(=O)Nc1ccc(F)cc1)C(=O)CN1C(=O)NC(CCc2ccccc2)C1=O (stereo unspecified)	none (no result: SARS PLpro yeast, NS1 inh, Pf growth 48h, Pf growth 96h)
Cn1c(-c2c(N)n(C3CCCC3)c3nc4ccccc4nc23)nc2ccccc21	RE007 growth inh 7.1µM, Pf growth 48h 12µM, Pf growth 96h 8.3µM
CC(=O)N1CCN(c2ccc(NCc3ccccc3)cc2)CC1	none (no result: Pf growth 96h)
Cc1cc(C)n2nc(SCc3ccccc3F)nc2n1	none
O=C(c1cccnc1)N1CCN(S(=O)(=O)c2ccc(Cl)cc2)CC1	Pf growth 96h 4.15µM
CN(C)C(=O)CN1C(=O)NC2(CCc3ccccc32)C1=O (stereo unspecified)	none
CCCN(C(=O)COC(=O)c1[nH]c(C)c(C(=O)OC)c1C)c1c(N)n(Cc2ccccc2)c(=O)[nH]c1=O	Pf growth 48h 15µM, Pf growth 96h inconclusive (no result: NS1 inh)
Cc1sc2ncnc(N3CCN(Cc4ccccc4)CC3)c2c1-c1ccccc1	Pf growth 48h 12µM, Pf growth 96h 10µM
COc1ccc(NCc2ccc(OC)c(Cn3ccnc3)c2)c(OC)c1	Pf growth 48h inconclusive
CCOC(=O)Cc1nnc(NC(=O)C23CC4CC(CC(C4)C2)C3)s1	Pf growth 48h 13µM, Pf growth 96h inconclusive
CCCCOc1ccc(S(=O)(=O)N2CCCCCC2)cc1	Pf growth 96h 12µM
COc1ccc(C(=O)COC(=O)c2cc(=O)[nH]c3ccccc23)c(OC)c1	none (no result: NS1 inh)
c1ccc2c(c1)OCCOCCOCCOCCOc1ccccc1OCCOCCOCCO2	Pf growth 96h 12µM (no result: RE007 growth inh)
Cc1ccc(NC(=O)Cc2cc(C(=O)O)c3ccccc3n2)c(C)c1	Pf growth 48h inconclusive, Pf growth 96h inconclusive
COc1ccc(C2CC(c3ccc4ccccc4c3)=NN2C(=O)CSc2ncccn2)cc1 (stereo unspecified)	NS1 inh inconclusive, Pf growth 48h inconclusive, Pf growth 96h 10µM
COc1cc(CCCN2C(=O)C(=O)NC[C@@H]2c2ccccc2)cc(OC)c1OC	none
CC(C)(C)c1ccc(C(=O)Cn2cnnc2C#N)cc1	Pf growth 96h inconclusive
CC1=NOC(=O)/C1=C\c1ccc(-c2ccc(Cl)c(C(=O)O)c2)o1	Pf growth 96h inconclusive (no result: NS1 inh)
O=C(Nc1ccccc1)OCCc1ccccn1	none (no result: SARS PLpro yeast, NS1 inh, Pf growth 48h, Pf growth 96h)
O=C(c1ccc2c(c1)N(Cc1ccccc1)CCS2)N1CCOCC1	none
CCN1CCN(Cc2ccc(NC(=O)c3ccc(C)c(NC(=O)c4ccc5n[nH]nc5c4)c3)cc2C(F)(F)F)CC1	none
Cc1ccc2[nH]c(=O)c(CN(Cc3ccc4c(c3)OCO4)Cc3nnnn3C3CCCC3)cc2c1	RE007 growth inh inconclusive, Pf growth 48h 10.4µM (no result: SARS PLpro yeast)
O=C1C(Nc2cccc(O)c2)=C(N2CCCCC2)C(=O)c2ccccc21	Pf growth 48h inconclusive, Pf growth 96h 0.41µM
Cc1ccc(N=C2NC(=O)/C(=C\c3ccc(C)s3)S2)cc1	Pf growth 48h inconclusive, Pf growth 96h 1.7µM
